Among the data in ChEMBL document CHEMBL3433997, “St. Jude Leishmania screening dataset” (2016) are inhibition values, retold here.

Type in all cases: functional
Experiment [1] concerns the target Solute carrier family 2, facilitated glucose transporter member 1 (Homo sapiens) (UniProt P11166). The experiment in a line: ST_JUDE_LEISH: Cytotoxicity at 2uM final concentration against transgenic Leishmania Mexicana promastigotes LmGLUT1 that are glucose transport deficient and complemented with the human glucose transporter GLUT1. Activity is measured by DNA content using SYBR green in vitro.

Experiment [2] deals with Hexose transporter 1 (Plasmodium falciparum) (UniProt O97467). The experiment can be described thus: ST_JUDE_LEISH: Cytotoxicity at 2uM final concentration against transgenic Leishmania Mexicana promastigotes LmPfHT that are glucose transport deficient and complemented with the Plasmodium falciparum hexose transporter. Activity is measured by DNA content using SYBR green in vitro.

Experiment [3] deals with Glucose transporter (Leishmania mexicana) (UniProt O61059). The experiment in a line: ST_JUDE_LEISH: Cytotoxicity at 2uM final concentration against transgenic Leishmania Mexicana promastigotes LmGT2 that are glucose transport deficient and complemented with the L. Mexicana glucose transporter 2. Activity is measured by DNA content using SYBR green in vitro.

A word on the inhibition: it is the drop in the measured response relative to a control, in per cent.

Solute carrier family 2, facilitated glucose transporter member 1 (Homo sapiens), sequence (P11166 whole entry): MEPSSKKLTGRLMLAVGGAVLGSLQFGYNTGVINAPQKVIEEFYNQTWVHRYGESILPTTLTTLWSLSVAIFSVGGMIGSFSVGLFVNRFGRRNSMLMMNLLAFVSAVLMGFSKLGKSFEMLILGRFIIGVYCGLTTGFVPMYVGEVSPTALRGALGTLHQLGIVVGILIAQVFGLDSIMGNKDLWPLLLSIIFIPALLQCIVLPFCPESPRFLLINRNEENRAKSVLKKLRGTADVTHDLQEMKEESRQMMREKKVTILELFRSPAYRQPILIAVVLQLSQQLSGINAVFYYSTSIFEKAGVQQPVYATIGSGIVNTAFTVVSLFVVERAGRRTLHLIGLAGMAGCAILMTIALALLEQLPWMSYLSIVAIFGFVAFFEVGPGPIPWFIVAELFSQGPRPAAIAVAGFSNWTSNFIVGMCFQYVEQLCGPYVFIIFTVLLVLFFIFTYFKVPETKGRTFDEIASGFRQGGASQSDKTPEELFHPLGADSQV

As to `CN(C)c1ccnc2ccc(NC(=O)Nc3ccnc4ccccc34)cc12`, the inhibition was determined as 1.93% in experiment [1], 2.58% in experiment [2] and 1.09% in experiment [3].
As to `Cc1ccccc1N1CCN(c2ncc(C(=O)NC3CC3)cc2Cl)CC1`, the inhibition amounted to 6.45% in experiment [1], 6.74% in experiment [2] and 5.71% in experiment [3].
In the case of `CCc1nc(N)nc(N)c1-c1ccccc1`, the inhibition in experiment [1] worked out at 2.31%; in experiment [2] it was 2.67%; in experiment [3], 3.69%.
For `CN1CCC(C(=O)Nc2cccc(-c3ccc(-c4nc5cc(F)ccc5[nH]4)cc3)c2)CC1`, in that order: 8.64%, 10.3% and 9.64%.
With `COc1cc(NCC2(CNCc3cn(Cc4ccccc4)c4ccccc34)CCCCC2)nc2ccccc12`, the inhibition in experiment [1] is -0.66%; in experiment [2] it was -0.02%; in experiment [3], -0.38%.
For `COc1ccc2nc(-c3ccccc3)cc(NCCCNc3cc(-c4ccccc4)nc4ccc(OC)cc34)c2c1`, the inhibition in experiment [1] was 3.06%; in experiment [2] it was 2.6%; in experiment [3] it was 0.67%.
In the case of `O=[N+]([O-])c1cc(C(c2ccc(O)c([N+](=O)[O-])c2)C(Cl)(Cl)Cl)ccc1O`, the figures for the inhibition in experiment [1], in experiment [2] and in experiment [3] were 9.43%, 9.85% and 7.92%, respectively.
As for `N#CC(NC(=O)C=Cc1ccccc1)c1ccccc1` (stereo unspecified), the inhibition in experiment [1] was -1%; in experiment [2], -2.81%; in experiment [3], -0.2%.
On to `CN(CCCCCN1CCC(NC(=O)Nc2ccc(C(F)(F)F)cc2)C1)C(=O)/C=C/c1ccc(Cl)c(Cl)c1` (stereo unspecified), for which the figures for the inhibition in experiment [1], in experiment [2] and in experiment [3] were 3.11%, 2.11% and 2.97%, respectively.
For `CCc1ccc(C2CCN(CCCCNC(=O)c3ccc(NC(=O)c4ccc(Cl)cc4)cc3)CC2)cc1`, the results for the inhibition in experiment [1], in experiment [2] and in experiment [3] were -0.05%, 0.38% and 0.05%, respectively.
In the case of `COc1ccc(C2NCCc3c2[nH]c2ccccc32)cc1CN1CCN(c2ccc(F)cc2)CC1` (stereo unspecified), the inhibition in experiment [1] amounted to 3.17%; in experiment [2], 0.27%; in experiment [3] it was 0.15%.
With `COc1ccc(C2CC(c3ccccc3)=NN2C(=O)c2ccc(Br)o2)cc1` (stereo unspecified), the inhibition in experiment [1] is -0.17%; in experiment [2], 0.43%; in experiment [3], 0.09%.
For the compound `CNC(=O)Cc1ccc(C(=O)Nc2cccc(-c3cccc(-c4nc5cc(C(F)(F)F)ccc5[nH]4)c3)c2)cc1`, the inhibition in experiment [1] is -0.26%; in experiment [2], 0.81%; in experiment [3], -0.97%.
For `O=C(CNC1=NCCN1)Nc1ccc(NC(=O)Nc2ccc(NC(=O)CNC3=NCCN3)cc2)cc1`, in that order: 3.51%, 4.85% and 0.21%.
Regarding `CN(Cc1ccccc1)C1CCCN(c2cc(NC(=O)c3cccs3)ccn2)C1` (stereo unspecified), the figures for the inhibition in experiment [1], in experiment [2] and in experiment [3] were 0.77%, -0.06% and 0.5%, respectively.
For `CCOC(=O)CCCOc1c(OC)cc(Cc2cnc(N)nc2N)cc1OC`, in that order: -1.3%, -0.68% and -2.34%.
As to `COc1ccc(NC(=O)/C=C/c2ccccc2Cl)cc1OCCN1CCC(NCc2ccccc2)CC1`, the inhibition came to 3.15% in experiment [1], 2.49% in experiment [2] and 0.75% in experiment [3].
Turning to `O=C(NC1CCN(Cc2ccccc2O)C1)c1ccc(Cl)c(Cl)c1` (stereo unspecified), the inhibition in experiment [1] is 0.72%; in experiment [2] it was 0.7%; in experiment [3] it was -5.99%.
As for `Cc1cc2cc(-c3ccc(CN)cc3)ccc2nc1N`, the inhibition was -1.44% in experiment [1], 1.71% in experiment [2] and -3.5% in experiment [3].
Take `CC(C)(C)C(Cn1ccnc1)NCc1c[nH]nc1-c1ccc(-c2ccccc2)cc1` (stereo unspecified): the inhibition is 11.2% in experiment [1], 16.9% in experiment [2] and 11.5% in experiment [3].
For `CN/C(=N\O)NCCN(C)C`, in that order: 3.01%, 4.18% and 3.91%.
In the case of `N#Cc1cccc(C(=O)NC2CCN(c3ccnc(Nc4ccc(F)cc4)n3)C2)c1` (stereo unspecified), the inhibition in experiment [1] worked out at 2.56%; in experiment [2], 2.47%; in experiment [3], 0.63%.
For the compound `CCN(CC)CCN(Cc1ccc(-c2ccc(C(F)(F)F)cc2)cc1)C(=O)c1ccc(-c2ccc(C#N)cc2)cc1`, the inhibition was 2.48% in experiment [1], 0.49% in experiment [2] and 2.37% in experiment [3].
`COc1ccc(NC(=O)Nc2ccc(Nc3nc(C)cc(N4CCCC4)n3)cc2)cc1`: the figures for the inhibition in experiment [1], in experiment [2] and in experiment [3] were 4.49%, 3.69% and 1.68%, respectively.
Consider `NC1CCN(c2nc(NCCc3ccc(O)cc3)nc(NCc3ccccc3-c3ccccc3)n2)CC1`, for which the results for the inhibition in experiment [1], in experiment [2] and in experiment [3] were -0.15%, 0.54% and 0.38%, respectively.
In the case of `O=C(/C=C/c1ccc(Cl)c(Cl)c1)NCCCCCN1CCC(NC(=O)Nc2cc(Cl)ccc2Cl)CC1`, the results for the inhibition in experiment [1], in experiment [2] and in experiment [3] were 9.69%, 8.99% and 9.67%, respectively.
For `COc1ccc(C(=O)Nc2ccc(-c3ccc([N+](=O)[O-])cc3)cc2)cc1CCCN(C)C`, in that order: 2.83%, 3.93% and 2.45%.
Turning to `CCOC(=O)c1c(C)n(-c2ccc(Cl)cc2)c2ccc(OC(=O)C=Cc3ccccc3)cc12`, the results for the inhibition in experiment [1], in experiment [2] and in experiment [3] were 2.75%, 5.54% and 5.18%, respectively.
For `O=C(Nc1ccc(Br)cc1)N1CCC(n2c(-c3ccccc3)nc3cccnc32)CC1`, the inhibition in experiment [1] stood at 2.24%; in experiment [2] it was 1.56%; in experiment [3], 4.12%.
On to `Oc1ccc(CCNc2nc(NCc3ccccc3-c3cccc(Cl)c3)nc(N3CCNCC3)n2)cc1`, for which the figures for the inhibition in experiment [1], in experiment [2] and in experiment [3] were -2.47%, -1.9% and -2.27%, respectively.
With `C[C@@H](CC1CCCCC1)OC(=O)N(C)[C@@H]1CCN(C#N)C1`, the inhibition in experiment [1] came out at 14.6%; in experiment [2], 10.3%; in experiment [3] it was 10.5%.
For `CN(C)Cc1ccc(CN2CCN(CCOc3ccc(-c4ccc(Cl)cc4)cc3)CC2)o1`, in that order: 22.7%, 13.8% and 19.2%.
For `CC(C)C(C(=O)n1cc2c(ccc3nc(N)nc(N)c32)n1)C(C)C`, in that order: 8.32%, 11% and 3.51%.
On to `CCC(C)NC(=O)Cn1c2ncccc2c(=O)n1-c1ccc(C)cc1` (stereo unspecified), for which the inhibition came to 5.25% in experiment [1], 4.88% in experiment [2] and 0.04% in experiment [3].
Consider `Cc1cc(N[C@@H](Cc2ccccc2)C(=O)Nc2ccccc2)nc(NCC2CCCCC2)n1`, for which the inhibition in experiment [1] came out at 12.8%; in experiment [2], 11.3%; in experiment [3] it was 10.7%.
For the compound `Cc1cc(C(F)(F)F)cc(-n2ncc(-c3ccc(C(=O)NCCNCc4ccccc4)cc3)c2N)n1`, the results for the inhibition in experiment [1], in experiment [2] and in experiment [3] were 0.77%, 1.46% and -0.24%, respectively.
For `O=C(Nc1ccc(OC2CCN(Cc3ccccc3)CC2)c(Cl)c1)c1cccs1`, in that order: 2.31%, 4.54% and 4.68%.
Regarding `O=C(/C=C/c1ccc(Cl)cc1)NCCCCCN1CCCC(C(=O)Nc2ccc(Cl)cc2)C1` (stereo unspecified), the values for the inhibition in experiment [1], in experiment [2] and in experiment [3] were 3.89%, 5.61% and 3.7%, respectively.
With `COc1cc2nc(NCC3CCN(c4nc(N)c5cc(OC)c(OC)cc5n4)CC3)nc(N)c2cc1OC`, the inhibition in experiment [1] came to 3.62%; in experiment [2], 2.73%; in experiment [3], 3.28%.
`O=C(Nc1ccc2c(c1)CCC2)c1cccc(N2CCN(c3ccncc3)CC2)c1`: the inhibition in experiment [1] was found to be 1.86%; in experiment [2] it was 4.51%; in experiment [3], 1.58%.
For `CCOc1c(C)cc(C(F)(F)F)cc1CNCCCNc1cc(=O)c2ccccc2[nH]1`, in that order: 5.27%, 5.03% and 5.79%.
For `CC(C)c1ccc(NC(=O)c2ccc(CN3CCCN(CC4CCCCC4)CC3)cc2)cc1`, in that order: 3.95%, 2.01% and 5.69%.
On to `Cc1noc(C)c1-c1ccc2c(Nc3ccccc3N3CCOCC3)c(C(=O)NCc3ccccc3)cnc2c1`, for which the inhibition in experiment [1] was determined as 8.19%; in experiment [2], 5.91%; in experiment [3], 1.84%.
`CC(C)C[C@H](NC(=O)[C@H](Cc1ccccc1)N(C[C@H](Cc1ccccc1)NC(=O)OC(C)(C)C)C(=O)C(F)(F)F)C(=O)NC1CCN(Cc2ccccc2)CC1`: the figures for the inhibition in experiment [1], in experiment [2] and in experiment [3] were 5.24%, 5.7% and 4.2%, respectively.
For the compound `Clc1ccc(C=NNc2ccnc3cc(Cl)ccc23)cc1`, the inhibition in experiment [1] was 0.42%; in experiment [2] it was 0.11%; in experiment [3], -0.42%.
Take `COc1cccc2cc(C(=O)N[C@@H](CC(C)C)C(=O)N[C@H](C=NN3CCOC3=O)CC(C)C)oc12`: the inhibition in experiment [1] is 2.15%; in experiment [2], 4.14%; in experiment [3], 1.9%.
`COc1ccc(CNC2CCN(C)CC2)cc1-c1ccc(S(=O)(=O)NC2CCC2)c(C)c1`: the results for the inhibition in experiment [1], in experiment [2] and in experiment [3] were 0%, -0.22% and -0.25%, respectively.
As to `N#Cc1ccc(N(CCOc2ccc(Cl)cc2)Cc2ccccc2C(F)(F)F)cc1C(F)(F)F`, the inhibition in experiment [1] is -1.04%; in experiment [2], -1.88%; in experiment [3] it was -1.54%.
For `NCCCNc1nc(Nc2ccc(C(F)(F)F)cc2F)c2c(=O)[nH]ccc2n1`, in that order: 3.4%, 3.63% and 0.74%.
With `CCc1cn(C)c2c(N3CCCC3=O)cc(C(=O)N[C@@H](Cc3ccccc3)[C@H](O)CNCc3cccc(OC)c3)cc12`, the inhibition in experiment [1] was determined as 2.48%; in experiment [2], 2.2%; in experiment [3] it was 2.88%.
For `Cc1nn(C)cc1C(C)Nc1nncc(-c2ccc(C(F)(F)F)cc2)n1` (stereo unspecified), in that order: 2.34%, 2.27% and 3.38%.
With `CC[C@H]1CN(Cc2ccccc2Br)CC[C@H]1CCCc1ccnc2ccc(O)cc12`, the inhibition amounted to 3.62% in experiment [1], 5.03% in experiment [2] and 2.43% in experiment [3].
